This is a sample that favours compounds with a hit; in the whole collection about 3% have one here.
SNCA expr inh – inhibitors of alpha-synuclein (SNCA) gene expression; 140,000 compounds, 0.17% hits; Potency, µM (series often up to 57.2 µM), inactives show top-dose activity change, negative = inhibition, most hits filed as inhibitors; HEK-293 SNCA-luciferase knock-in, luminescence, 24 h;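 also: potency is read from the fitted curve at half-maximal effect; plate controls were DMSO cells for no effect and cell-free wells for full effect; nearly all actives have a fitted effect of over 45% in size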
KDM5B inhibitor – KDM5B demethylase inhibition; Potency, µM (highest dose often 57.7 µM), most hits filed as inhibitors; KDM5B demethylase, FDH-coupled NADH fluorescence (FDH is formaldehyde dehydrogenase); AID 1347165; Q9UGL1; 220,000 compounds, 2.6% hits; also: potency is read from the fitted curve at half-maximal effect; 0% is about no effect; nearly all actives have a fitted effect of over 70% in size
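KDM5BΔAP (200 nM final) in 50 mM HEPES pH 7.5, 0.01% Tween-20 was preincubated 10 min at RT with compound over a concentration range. Substrate mix (H3K4me3 12.5 µM, α-KG 25 µM, Fe²⁺, ascorbate, NAD⁺, FDH) was added, and NADH fluorescence change over 30 min gave dose-response curves.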
HEK293 viab – counter-screen for SNCA expression inhibitors: cell viability | HEK-293-SNCA-luc viability, GF-AFC fluorescence, 24 h | Potency, µM (highest dose often 57.1 µM), without a hit: at the highest dose activity change, negative = cytotoxicity, usual class: cytotoxic | 150,000 compounds, 0.12% hits | AID 1671193;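 also: potency is read from the fitted curve at half-maximal effect; 0% = DMSO-treated cells and -100% = medium-only wells without cells; nearly all actives have a fitted effect of over 30% in size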
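HEK-293-SNCA-luc cells (1500/well) plated 24 h, then exposed 24 h to a dilution series; GF-AFC added 30 min at 37C, fluorescence 405/540 nm; normalised to medium-only and DMSO wells, Hill fit.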
IP6K1 inh – inhibitors of human IP6K1. Q92551. IP6K1 kinase, ADP-Glo luminescence, 2 h; stronger effect = lower value. activity change, % (series mostly up to about 58 µM). 140,000 compounds, 0.81% hits. AID 1645851; in the data active = activity change below about -25%; also: % is scaled to controls: 0 for no effect and ±100 for the full control effect
Target sequence (Q92551 whole entry, looked up): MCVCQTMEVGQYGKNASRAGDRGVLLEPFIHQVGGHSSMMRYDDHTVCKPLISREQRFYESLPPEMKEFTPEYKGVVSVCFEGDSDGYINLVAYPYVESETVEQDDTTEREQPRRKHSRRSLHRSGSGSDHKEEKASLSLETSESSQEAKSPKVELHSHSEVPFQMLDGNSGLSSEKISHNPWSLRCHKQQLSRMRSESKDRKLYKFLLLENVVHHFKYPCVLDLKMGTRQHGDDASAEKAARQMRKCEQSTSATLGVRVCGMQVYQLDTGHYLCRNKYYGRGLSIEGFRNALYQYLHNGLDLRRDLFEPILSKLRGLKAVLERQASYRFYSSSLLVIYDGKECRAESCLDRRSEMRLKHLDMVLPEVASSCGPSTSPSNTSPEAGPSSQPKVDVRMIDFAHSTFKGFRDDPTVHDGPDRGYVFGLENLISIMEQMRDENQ
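ADP-Glo luminescence measures ADP made by human IP6K1 during a 2 h RT reaction with ATP/IP6 (mix at 1.3 mM/130 uM); top library doses 57.5 and 19.1 uM final.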
Active calls of the source: *; i = inactive; ? = inconclusive; · = no result given; ! = a repeat was not active; [ ] = another dose, or the depositor's remark. Unless noted, calls follow the shape of the dose curve; as a rule, active = well fitted curve in the direction sought with a large enough effect; inconclusive = small, poorly fitted or top-dose-only effect, or another doubt; inactive = no such curve, though single readings can be large; an effect the other way counts as inactive or inconclusive.

SMILES	SNCA expr inh	KDM5B inhibitor	HEK293 viab	IP6K1 inh
CN1[C@@H](CCC(=O)N2CCN(c3ccccn3)CC2)CNC(=O)[C@H]2NCC[C@H]21	17%[87.6 µM]	35µM*	7%[87.6 µM]	7
NCC(c1ccc(F)cc1)c1c[nH]c2ccccc12 (stereo not drawn)	·	i	·	·
O=C(c1ccncc1)N1CCC2(CC1)CC(N(Cc1ccc(F)cc1)C1CC1)CCO2 (stereo not drawn)	5%	32µM*	-8%	1
CN(C)C(=O)c1ccccc1Br	·	i	·	·
CC1(COc2cccnc2)COc2ccc(C(=O)NCc3ccc(F)cc3)cc2N1 (stereo not drawn)	?	32µM*	?	8
CC(C)OC(=O)CSc1nc2c(c(=O)[nH]c(=O)n2C)n1C	·	i	·	·
CN(C)C(=O)C1CN(C(=O)CCc2ncc(-c3ccc(F)cc3)o2)c2ccccc2O1 (stereo not drawn)	·	i	·	·
COc1ccc(NC(=O)N2CCc3c(c4ccccc4n3C)C2)cc1	87%	25µM*	-9%	-20
CC(C)NC[C@H]1O[C@@H](CO)[C@@H](O)[C@H]1N1CCN(c2ccccn2)CC1	-5%	25µM*	2%	-7
CC(C)C(NC(=O)c1ccc(Cl)cc1Cl)C(=O)NCc1cnn(-c2ccccc2)c1 (stereo not drawn)	·	i	·	·
Cc1ccc(Oc2ccccc2NC(=O)Cn2nc(C(N)=O)c3ccccc3c2=O)cc1	·	i	·	·
Cc1noc(C)c1-c1cc2cc(C(C)C)oc2c(-c2ccc(CO)cc2)n1	6%[87.6 µM]	28µM*	-22%[87.6 µM]	-8
Fc1ccc2nc(CO[C@H]3CN(Cc4ccc5ccccc5n4)C[C@H]3F)[nH]c2c1	13%[87.6 µM]	35µM*	-13%[87.6 µM]	-4
CC(C)c1noc(-c2cccn3c(CNC(=O)c4ccco4)nnc23)n1	-17%	22µM*	5%	-2
CCn1c(CO)nnc1C1CC(NC(=O)c2cnn3cc(C)cnc23)C1 (stereo not drawn)	48%	28µM*!	-1%	13
CCOc1ccc(-c2ccnc(N3CCC(NC(C)=O)CC3)n2)cc1C(=O)O	-3%	32µM*	0%	-8
Cc1nc2c(OCC(=O)OC(C)(C)C)cccn2c(=O)c1-c1cc(C)n(-c2cccc(F)c2)n1	15%	?	-26%	2
CC(=O)N1C[C@@H]2CCCN3CCC[C@@H]([C@H]23)[C@H]1CCCC(=O)N1CCN(c2ccccc2)CC1	-8%	i	-13%	2
CC(C)C1NC(=O)N(Cc2coc(-c3cccc(F)c3)n2)C1=O (stereo not drawn)	·	i	·	·
O=C(NCc1ccc(C(F)(F)F)cc1)c1cc(Br)cn2ccnc12	11%	14µM*	?	-3
COc1cc(C)c2c(c1C)C[C@H](C(C)C(=O)NCc1ccco1)CC2 (stereo partly drawn)	-8%[87.6 µM]	35µM*	-5%[87.6 µM]	14
CCOc1ccc(NC(=O)CSc2nnc(-c3ccncc3)n2-c2ccccc2)cc1	-10%	i	2%	5
COc1ccc(Cl)cc1C(=O)NCc1nnc2ccc(-c3ccccc3)nn12	-2%	25µM*	1%	-3
O=C(Nc1nn(Cc2ccc(F)cc2)cc1Cl)c1nc2ncccn2n1	·	i	·	·
Cn1ncc(N2CCC(CNC(=O)c3cn4cccnc4n3)C2)cc1=O (stereo not drawn)	49%	28µM*	3%	-9
SMILES	SNCA expr inh	KDM5B inhibitor	HEK293 viab	IP6K1 inh
CNC(=O)CCNc1c(-c2cccc(F)c2)nc2cnccn12	14%	28µM*	?	22
Cc1ccc(-c2ccccc2CN2CCN(C(=O)c3ccccc3Cl)CC2)cc1Cl	3%	·	-3%[12.5 µM]	-7
CN(c1cc(=O)c2ccnc(-c3cccc(CO)c3)c2o1)C1CCOCC1	25%[87.6 µM]	40µM*	3%[87.6 µM]	-19
Cc1noc(-c2ccccc2OC2CCN(S(C)(=O)=O)C2)n1 (stereo not drawn)	?	22µM*	10%	18
COc1ccc(-c2ccnc(N[C@H]3CO[C@H]4[C@@H]3OC[C@@H]4NC(=O)CC3(CC(=O)O)CCCC3)n2)cc1	-4%	28µM*	1%	-15
O=C(CC1C(=O)N(CCc2ccccc2)c2nc3ccccc3n21)Nc1ccc(F)c(F)c1 (stereo not drawn)	·	i	·	·
COc1ccc(C(=O)Nc2ccc3[nH]ccc3c2)cc1	·	i	·	·
Cc1nc2scc(CC(=O)NCC(C)C)n2c(=O)c1-c1cc(C)n(-c2cccc(Cl)c2)n1	13%	?	1%	-16
O=C1CC2CCN(C(=O)c3ccccc3)CC2CCN1 (stereo not drawn)	-23%[87.6 µM]	28µM*	0%[87.6 µM]	-11
c1ccc(-c2noc(-c3cncnc3NCCc3cccs3)n2)cc1	6%	28µM*	6%	-7
Cc1nc(-c2ccc(S(=O)(=O)Nc3cccc(C#N)c3)cc2)co1	·	i	·	·
COc1ccc2cc(C(=O)N3CCc4n[nH]c(=O)n4CC3)[nH]c2c1	50%	?	-10%	-6
O=C1NCCCCCCN(Cc2ccc(F)c(F)c2)[C@H]2CCC[C@@H]12	-10%	13µM*	-5%	8
O=C(NCc1cccc(Cl)c1)c1cc2n(n1)CC(c1ccc3c(c1)OCO3)OC2 (stereo not drawn)	3%	20µM*	8%	23
O=C(NCc1ccc(F)cc1)c1nc(-c2cccnc2)c2ccccn12	0%	112µM*	-18%	-6
Cc1ccc(CSc2ncc(Cl)c(C(=O)Oc3ccccc3F)n2)cc1	-5%	?	9%	-24
Cc1ccc(Nc2ccnc(N3CCCC(C(=O)N4CCN(c5ncccn5)CC4)C3)n2)cc1 (stereo not drawn)	14%	·	0%[12.5 µM]	0
Nc1c(N(Cc2ccco2)C(=O)COc2ccc3ccccc3c2)c(=O)[nH]c(=O)n1Cc1ccccc1	·	i	·	·
O=C(O)COCCN1CCN(C(c2ccccc2)c2ccc(Cl)cc2)CC1 (stereo not drawn)	-12%	·	-3%	10
O[C@H]1[C@H](NCc2ccc(Cl)cc2)[C@@H](c2ccc(N3CCOCC3)nc2)C[C@H]1O	-21%[87.6 µM]	40µM*	-24%[87.6 µM]	7
NC(=O)C1CCN(C(=O)COc2ccc3c(=O)c(-c4ccccc4)coc3c2)CC1	·	i	·	·
O=C(c1cncc(N2CCCC(CCc3cccc(F)c3)C2)n1)N1CCCCC1 (stereo not drawn)	?	25µM*	?	30
Cc1ccc(OCC(=O)Nc2ccc3nc(SCC(N)=O)sc3c2)cc1	28%	i	0%	8

Screening data: PubChem, National Center for Advancing Translational Sciences (NCATS)
